The subject of test [1] is MILI (PIWIL2) piRISC loaded with L1MC piRNA (26 nt). Kind of test: pre-steady-state target cleavage rate (min^-1); guide: L1MC piRNA 5'p-UAACUAAAUACUAUGCAAGCUGUAGG; higher = faster piRNA-guided slicing of the target. An outline of the steps:
(§1)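 Cleave-'n-Seq: a transcribed, DNA-blocked target RNA library (0.1 nM) was mixed with 1 nM active affinity-purified piRISC carrying one synthetic guide, with or without 500 nM GTSF1 partner protein, in HEPES–potassium acetate buffer at 33 °C for 0–8 or 0–960 min. Uncleaved targets were sequenced and normalised to depth and to weakly complementary targets. Three trials were pooled, and k3 was capped at 0.0001 min^-1. The pre-steady-state cleavage rate came from a burst-and-steady-state fit.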

Test [2] relates to EfPiwi piRISC loaded with L1MC piRNA (26 nt). Kind of test: pre-steady-state target cleavage rate (min^-1); auxiliary factor: 500 nM Ephydatia muelleri Gtsf1; guide: L1MC piRNA 5'p-UAACUAAAUACUAUGCAAGCUGUAGG; MIWI and MILI are mouse PIWI proteins and EfPiwi is from a freshwater sponge; tags in brackets are library labels; higher = faster piRNA-guided slicing of the target. An outline of the steps: as §1
[3] abbreviates: auxiliary factor: 500 nM mouse GTSF1.
The mark [4] stands for this setting: auxiliary factor: none (no GTSF1).

± gives the standard deviation.

As for UCCUGCUACAGCUUGCAUAGUUUUUAGUUA, the “pre-steady-state target cleavage rate” value in test [1] (setting [3]) stood at 0.0767 ± 0.014; in test [1] (setting [4]), 0.00327 ± 0.0022; in test [2], 0.00538 ± 0.0021.
Taken in the same sequence, the figures for UCCUGGAUGUGGUUGCAUAGUAUUUAGUUA were 0.163 ± 0.022, 0.0112 ± 0.0031 and 0.00426 ± 0.0039.
Taken in the same sequence, the figures for UCCUGGAUGUGCCUUGCAUAGUAUUUAGUUA were 0.111 ± 0.022, 0.00996 ± 0.0032 and 0.0886 ± 0.031.
Consider UCCUCCUACAGCUUGCAUAGUAGUUUAGUUA, for which the results for the “pre-steady-state target cleavage rate” value in test [1] (setting [3]), in test [1] (setting [4]) and in test [2] were 0.23 ± 0.022, 0.007 ± 0.0022 and 0.0131 ± 0.0052, respectively.
As to UCCUCCAACAGCUUGCAUACUAUUUAGUUA, the figures for the “pre-steady-state target cleavage rate” value in test [1] (setting [3]), in test [1] (setting [4]) and in test [2] were 0.0905 ± 0.012, 0.00321 ± 0.0025 and 0.00961 ± 0.0032, respectively.
UCCUCCUACUGCUUGCAAAGUAUUUAGUUA: the figures for the “pre-steady-state target cleavage rate” value in test [1] (setting [3]), in test [1] (setting [4]) and in test [2] were 0.138 ± 0.011, 0.00644 ± 0.0018 and 0.0558 ± 0.017, respectively.
Consider UCCUGGAUCAGGUUGCAUAGUUUUUAGUUA, for which the “pre-steady-state target cleavage rate” value in test [1] (setting [3]) amounted to 0.023 ± 0.0088; in test [1] (setting [4]), 0.00644 ± 0.0022; in test [2], 0.00481 ± 0.0024.
For UCCUGGAUGUGCUUGCAUAGUAGUUUAGUUA, the “pre-steady-state target cleavage rate” value was 0.0704 ± 0.017 in test [1] (setting [3]), 0.00921 ± 0.0027 in test [1] (setting [4]) and 0.0051 ± 0.0034 in test [2].
The matching figures for UCCUGCUCACAGCUUGCAUAGUAUUUAGUUA: 0.351 ± 0.019, 0.0111 ± 0.0037 and 0.072 ± 0.016.
For the sequence UCCUGGAUCAGCUUGCAUAGAAUUUAGUUA, the “pre-steady-state target cleavage rate” value in test [1] (setting [3]) is 0.0368 ± 0.0086; in test [1] (setting [4]), 0.00356 ± 0.002; in test [2], 0.00327 ± 0.0015.
Consider UCCUGGAUGAGUUUGCAUAGUAUUUAGUUA, for which the “pre-steady-state target cleavage rate” value is 0.17 ± 0.023 in test [1] (setting [3]), 0.0059 ± 0.0028 in test [1] (setting [4]) and 0.0219 ± 0.006 in test [2].
As for UCCUCCUACAGCUUAGCAUAGUAUUUAGUUA, the “pre-steady-state target cleavage rate” value in test [1] (setting [3]) is 0.314 ± 0.017; in test [1] (setting [4]), 0.0112 ± 0.0024; in test [2], 0.0919 ± 0.025.
Taken in the same sequence, the figures for UCCUCCUACAGCUUGCAUAGUAAAUAGUUA were 0.201 ± 0.022, 0.00285 ± 0.0028 and 0.00735 ± 0.0032.
For the sequence UCCUGCUACUGCUUGCAUUGUAUUUAGUUA, the entries for the “pre-steady-state target cleavage rate” value in test [1] (setting [3]), in test [1] (setting [4]) and in test [2] were 0.211 ± 0.018, 0.0081 ± 0.0024 and 0.00835 ± 0.0023, respectively.
Taken in the same sequence, the figures for UCCUGGAUGUCGAUGUAUAGUAUUUAGUUA were 0.0919 ± 0.011, 0.0069 ± 0.002 and 0.00398 ± 0.003.
The matching figures for UCCUGGAAGCAGCUUGCAUAGUAUUUAGUUA: 0.259 ± 0.016, 0.0136 ± 0.0032 and 0.0569 ± 0.013.
With UCCUGGAACAGGUUGCAAAGUAUUUAGUUA, the “pre-steady-state target cleavage rate” value is 0.144 ± 0.013 in test [1] (setting [3]), 0.00884 ± 0.003 in test [1] (setting [4]) and 0.0118 ± 0.0039 in test [2].
The matching figures for UCCUGGAACAGCUUGCAUGUAUUUAGUUA: 0.083 ± 0.014, 0.00308 ± 0.0027 and 0.00314 ± 0.0027.
UCCUCCUACACCUUGCAUAGUAUUUAGUAA: the figures for the “pre-steady-state target cleavage rate” value in test [1] (setting [3]), in test [1] (setting [4]) and in test [2] were 0.226 ± 0.037, 0.0033 ± 0.0026 and 0.00625 ± 0.003, respectively.
On to UCCUGGAUGUCCUUGCAUAGUAUCUAGUUA, for which the “pre-steady-state target cleavage rate” value is 0.12 ± 0.024 in test [1] (setting [3]), 0.00287 ± 0.0025 in test [1] (setting [4]) and 0.00775 ± 0.0043 in test [2].
Take UCCUGGUAGUCCUUGCAUAGUAUUUAGUAA: the “pre-steady-state target cleavage rate” value in test [1] (setting [3]) was 0.113 ± 0.025; in test [1] (setting [4]), 0.00362 ± 0.003; in test [2], 0.00627 ± 0.0035.
Regarding UCCUGGAACAGCUAGCAUAGUAUUUAGUAA, the “pre-steady-state target cleavage rate” value is 0.275 ± 0.03 in test [1] (setting [3]), 0.00673 ± 0.0025 in test [1] (setting [4]) and 0.00289 ± 0.0015 in test [2].
On to UCCUGGAUCACCAUGCAUAGUAUUUAGUUA, for which the “pre-steady-state target cleavage rate” value in test [1] (setting [3]) was found to be 0.14 ± 0.019; in test [1] (setting [4]) it was 0.00489 ± 0.0025; in test [2], 0.013 ± 0.0061.
The matching figures for UCCUGGAUGUGCGUUGCAUAGUAUUUAGUUA: 0.145 ± 0.016, 0.00925 ± 0.0032 and 0.00539 ± 0.0024.
UCCUGGAUCAGCUUCGCAUAGUAUUUAGUUA: the “pre-steady-state target cleavage rate” value stood at 0.309 ± 0.02 in test [1] (setting [3]), 0.00591 ± 0.0024 in test [1] (setting [4]) and 0.0389 ± 0.009 in test [2].
Consider UCCUGCUACAGCUUGCAUAGUAUUUAUUUA, for which the figures for the “pre-steady-state target cleavage rate” value in test [1] (setting [3]), in test [1] (setting [4]) and in test [2] were 0.148 ± 0.03, 0.00466 ± 0.0021 and 0.0055 ± 0.0037, respectively.
Consider “UCCUGCUACAGCUUGCAUAGUAUUUAGUUU [g2:g25:cont:t1U]”, for which the figures for the “pre-steady-state target cleavage rate” value in test [1] (setting [3]), in test [1] (setting [4]) and in test [2] were 0.315 ± 0.022, 0.0127 ± 0.0035 and 0.158 ± 0.042, respectively.
Consider UCCUGGAUGAGCUUCAUAGUAUUUAGUUA, for which the “pre-steady-state target cleavage rate” value in test [1] (setting [3]) turned out to be 0.0977 ± 0.012; in test [1] (setting [4]), 0.00515 ± 0.002; in test [2] it was 0.00394 ± 0.0033.
Taken in the same sequence, the figures for UCCUGGAUGAGCAAGCAUAGUAUUUAGUUA were 0.12 ± 0.014, 0.00601 ± 0.0021 and 0.0118 ± 0.0048.
Taken in the same sequence, the figures for UCCUGCUACAGCUUGCAUAGUAUUUAGUCA were 0.202 ± 0.033, 0.00397 ± 0.0022 and 0.00386 ± 0.0017.
UCCUCCUACUGCUUGGAUAGUAUUUAGUUA: the “pre-steady-state target cleavage rate” value in test [1] (setting [3]) came to 0.223 ± 0.016; in test [1] (setting [4]) it was 0.011 ± 0.0023; in test [2], 0.064 ± 0.012.
On to UCCUCCUAUAGCUUGCAUAGUAUUUAGUUA, for which the “pre-steady-state target cleavage rate” value in test [1] (setting [3]) amounted to 0.244 ± 0.015; in test [1] (setting [4]), 0.00658 ± 0.0019; in test [2] it was 0.0108 ± 0.0034.
The matching figures for “UCCUGGUACAGCUUGCAUAGUAUUUAGUUU [g2:g24:cont:t1U]”: 0.249 ± 0.016, 0.0218 ± 0.0053 and 0.117 ± 0.038.
UCCUGCUACAGCUUGCAUAGUAGUUUAGUUA: the “pre-steady-state target cleavage rate” value in test [1] (setting [3]) turned out to be 0.239 ± 0.032; in test [1] (setting [4]), 0.0034 ± 0.0024; in test [2], 0.00695 ± 0.0028.
As for UCCUGGAUCAGGUUGCAUAGUAUUAAGUUA, the “pre-steady-state target cleavage rate” value in test [1] (setting [3]) was determined as 0.144 ± 0.017; in test [1] (setting [4]) it was 0.00601 ± 0.0021; in test [2], 0.00407 ± 0.0025.
On to UCCUGCUACAGCUUGCAUAGUAUUUGAGUUA, for which the “pre-steady-state target cleavage rate” value in test [1] (setting [3]) stood at 0.135 ± 0.02; in test [1] (setting [4]), 0.00331 ± 0.0024; in test [2], 0.0068 ± 0.0022.
Taken in the same sequence, the figures for UCCUGGAUGUCCUUGCAUAGUAUUUAGUUUA were 0.104 ± 0.015, 0.00891 ± 0.0035 and 0.00634 ± 0.003.
UCCUCCUACAGCUGCAUAGUAUUUAGUUA: the figures for the “pre-steady-state target cleavage rate” value in test [1] (setting [3]), in test [1] (setting [4]) and in test [2] were 0.275 ± 0.018, 0.00792 ± 0.0023 and 0.0884 ± 0.026, respectively.
Take UCCUGCUACAGCAUGCAAAGUAUUUAGUUA: the “pre-steady-state target cleavage rate” value in test [1] (setting [3]) is 0.163 ± 0.015; in test [1] (setting [4]), 0.00807 ± 0.0029; in test [2] it was 0.00845 ± 0.0025.
On to UCCUGGUACGGCUUGCAUAGUAUUUAGUUA, for which the results for the “pre-steady-state target cleavage rate” value in test [1] (setting [3]), in test [1] (setting [4]) and in test [2] were 0.195 ± 0.03, 0.0133 ± 0.0047 and 0.00921 ± 0.0043, respectively.

These data come from the supplement of paper PMC10338343.
